# Measurements from PubChem BioAssay (NCI).
# The panel holds about 79,000 compounds, 15% with a hit somewhere; the sample as a whole holds those more often. Unmarked numbers belong to inactive results. The source made the active and inactive calls. Rule as the data show it: active = growth inhibition above about 70%; inactive = the rest.
# Assay: NCI Yeast Anticancer Drug Screen. Data for the sgs1 mgt1 strain (AID 161);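 also: 0% = growth of cultures given vehicle only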
# Settings: S. cerevisiae sgs1 mgt1 strain, at 50.0 µM, active compounds read high
# Experimental: Growth inhibition of yeast strains with defined genetic alterations is measured as a screen for potential anti-cancer activity. Selected strains with alterations in DNA damage repair or cell cycle control were exposed to compounds and growth inhibition was measured relative to vehicle treated controls. The strain used in this assay is sgs1 mgt1
row,Structure (SMILES),growth inhibition
1,CC(C)N[C@@H]1CCC[C@H]1O,-17.1%
2,N#CS.N=C=S.N=C=S.[Co+3].[NH-]CC[NH-].[NH-]CC[NH-],36.4%
3,CCC(C)c1ccc(O)cc1 (stereo not given),-5.95%
4,Clc1ccc(C(Cl)(Cl)Cl)c(Cl)c1,-9.3%
5,O=C(CCC1C(=O)NC(=S)NC1=O)c1ccc2ccccc2c1,-12.2%
6,Oc1c(Cl)cccc1Cl,-63%
7,CCC(CC)C(=O)Cl,-33.2%
8,O=C1C=CC(=O)N1c1ccccc1Cl (tested in a mixture with another compound),20.5%
9,c1ccc2c(c1)ccc1sc3c([n+]12)CCC3,-18.2%
10,CC(SC(C)C(=O)N/N=C/c1ccc(N(CCCl)CCCl)cc1)C(=O)N/N=C\c1ccc(N(CCCl)CCCl)cc1 (stereo not given),-6.05%
11,O=C(O)c1ccccc1Cl,3.75%
12,O=C(COc1cccc(Cl)c1)NCc1ccccc1NC(=O)c1ccc(S(=O)(=O)F)cc1,95.2% (active)
13,N#CC(C#N)=Cc1ccccc1O,-1.95%
14,O=C1NCCCC1(Cl)Cl,4.2%
15,BrCCCBr,14.4%
16,CC(C)c1ccc(CCN)cc1,-19.8%
17,O=C(CN1C(=O)C2CCCCC2C1=O)N1CC1 (stereo not given),-11.7%
18,Cc1ccc2[nH]c(=S)n(-c3cccc(C(F)(F)F)c3)c(=O)c2c1,21.4%
19,CC(CCC#N)([N+](=O)[O-])[N+](=O)[O-],4.35%
20,CNC(=O)Oc1ccc(Br)cc1Br,-2.6%

row,Structure (SMILES),growth inhibition
1,CCC(O)C[As](=O)(O)c1ccccc1OC (stereo not given),2%
2,COc1ccccc1OC (tested in a mixture with another compound),26.4%
3,COC(=O)C1C(=O)NC2(C)CC1c1ccccc1O2 (stereo not given),-30.8%
4,NC1CCCC[C@H]1N.N[C@@H]1CCCC[C@@H]1N.O=C(P(=O)([O-])[O-])P(=O)([O-])[O-].[Pt+4].[Pt+4],-13.7%
5,O=c1[nH]c(=O)c2[nH]c(N=Nc3ccc(N(CCCl)CCCl)cc3)nc2[nH]1,34.6%
6,CC(C)=NNC1=NC(C)(C)P(=O)(N2CCCC2C(=O)O)S1 (stereo not given),-0.45%
7,CC(=O)[CH-]C(C)=O.CC(=O)[CH-]C(C)=O.CC(=O)[CH-]C(C)=O.[Cl-].[Hf+4],-16.6%
8,O=c1n(CC2CO2)c2ccccc2n1CC1CS1 (stereo not given),7%
9,CCC(=O)C(c1ccccc1)(c1ccccc1)C(C)CN(C)C (stereo not given),9.35%
10,O=C1NC(=S)NC(=O)C1=Cc1ccncc1,-7.7%
11,C1NCC2CNCC1O2,-7.95%
12,C=CCn1nnc(N)n1,-21.8%
13,Cc1ccc(NN=O)nc1,-3.9%
14,CC1CCCCN1CCCN=C(N)N[N+](=O)[O-] (stereo not given),19.2%
15,NC(=O)CI,38.1%
16,COc1ccccc1-n1c(C)nc2ccccc2c1=O,6.2%
17,COc1cc2c(cc1OC)C13CCN4C=C5CCOC6CC(=O)N2C1C6C5CC43 (stereo not given),-12.7%
18,CC(C)=CCN=C(N)N,-17.3%
19,Cn1cnc([N+](=O)[O-])c1[Se]c1nc(N)nc2nc[nH]c12,-26.8%
20,NC(N)=N/N=C/c1ccc(Cl)c(Cl)c1,-8.2%
